Compound activity: PubChem, National Center for Advancing Translational Sciences (NCATS)
DT40 TDP1 no CPT – qHTS for Inhibitors of human tyrosyl-DNA phosphodiesterase 1 (TDP1): qHTS in cells in absence of CPT; DT40 Tdp1-/- hTDP1 cells, no CPT, ATP luminescence, 48 h; AID 686978, 2013; Potency, µM (titrated, usually from 46.2 µM), for the others: at the highest dose activity change, negative = growth inhibition, actives largely listed as inhibitors; 420,000 tested, 15% active; note: nearly all actives have a fitted effect of over 55% in size
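Compound effects on proliferation are scored in DT40 Tdp1-/-;hTDP1 cells in the absence of CPT. ATP levels (CellTiter-Glo luminescence) are recorded after a ≥48 hr, 37 °C incubation.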
KB-3-1 cytotox – qHTS assay for MDR1-selective chemotherapeutics: Primary screen using the parental adenocarcinoma cell KB-3-1. KB-3-1 viability, CellTiter-Glo ATP luminescence, 72 h. Potency, µM (highest dose often 46.1 µM), actives largely listed as cytotoxic. 400,000 tested, 1.4% active. AID 1347075, 2019; note: nearly all actives have a fitted effect of over 60% in size
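Using CellTiter-Glo luminescence, growth of non-resistant KB-3-1 adenocarcinoma cells is assessed 72 h after pin-tool compound addition at 37 °C. Normalized responses across the concentration series yield fitted curves.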
HT1080NT lethal – qHTS for induction of synthetic lethality in tumor cells producing 2HG: qHTS for the HT-1080-NT fibrosarcoma cell line | HT-1080-NT fibrosarcoma viability, CellTiter-Glo ATP luminescence, 48 h | Potency, µM (top dose mostly 46.1 µM), inactives show top-dose activity, negative = less viability, most hits filed as cytotoxic | 360,000 tested, 1.6% active | AID 686970, 2013;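 note: NT is the 2HG producing partner of a matched IDH1 knockdown line; 0% = DMSO-treated cells and -100% = media-only wells without cells; nearly all actives have a fitted effect of over 55% in size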
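A 48-hour cytotoxicity screen used HT-1080-NT cells plated 2 hours before compound delivery. ATP-based CellTiter-Glo luminescence measured viability, normalized to DMSO and no-cell controls.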
HT1080 IDH1KD tx – qHTS for induction of synthetic lethality in tumor cells producing 2HG: qHTS for the HT-1080-IDH1KD cell line; HT-1080 IDH1 knockdown viability, ATP luminescence, 48 h; Potency, µM (titrated, usually from 46.1 µM), for inactives: at the top dose activity, negative = toxicity, most hits filed as cytotoxic; 360,000 tested, 2% active; AID 686971, 2013;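 note: 0% = DMSO wells and -100% = cell-free medium wells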
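Luminescent ATP read-out (CellTiter-Glo, 10 min at room temperature) after 48 h compound exposure at 37 °C gave viability of IDH1-knockdown HT-1080 cells. Activity was normalised to DMSO and cell-free wells, then fitted as concentration-response curves.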
KB-V1 cytotox – qHTS assay for MDR1-selective chemotherapeutics: Primary screen using the drug-selected MDR subline cells KB-V1; KB-V1 MDR cells viability, CellTiter-Glo, 72 h; Potency, µM (highest dose often 46.1 µM), hits mostly cytotoxic; 400,000 tested, 3.4% active; note: nearly all actives have a fitted effect of over 60% in size
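Cytotoxicity toward P-gp-expressing KB-V1 cells was determined as loss of CellTiter-Glo luminescence after 72 h at 37 degrees C. Compounds were tested in quantitative HTS format across a concentration range, with curves fitted to normalized data.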
DT40 TDP1 CPT – qHTS for Inhibitors of human tyrosyl-DNA phosphodiesterase 1 (TDP1): qHTS in cells in presence of CPT. chicken DT40 Tdp1-/-;hTDP1 cells + 20 nM CPT, ATP luminescence, 48 h. Potency, µM (series often up to 46.2 µM), inactives show top-dose activity change, negative = growth inhibition, usual class: inhibitors. 420,000 tested, 12% active. AID 686979, 2013; note: nearly all actives have a fitted effect of over 55% in size
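Cell growth measured by CellTiter-Glo luminescence after a minimum 48 h, 37 C compound exposure with 20 nM CPT in Tdp1-knockout DT40 cells stably expressing hTDP1, seeded 400/well; qHTS titration format.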
* = called active by the depositor; i = inactive; ? = inconclusive; / = not tested or not shown; ! = not active in a repeat; [ ] = another dose, or the depositor's remark. Most compounds without a hit are left out; they make up all but 19% or so of the library. Calls come from the whole dose curve; as a rule, active = well fitted curve in the direction sought with a large enough effect; inconclusive = small, poorly fitted or top-dose-only effect, or another doubt; inactive = no such curve, though single readings can be large; an effect the other way counts as inactive or inconclusive. Unless noted, % is set by controls: 0 for no effect and ±100 for the full control effect; potency is the fitted concentration of half-maximal effect.

SMILES	DT40 TDP1 no CPT	KB-3-1 cytotox	HT1080NT lethal	HT1080 IDH1KD tx	KB-V1 cytotox	DT40 TDP1 CPT
CCN(CC)S(=O)(=O)c1ccc(N2CCCCC2)c(NC(=O)/C=C/c2cc(OC)c(OC)c(OC)c2)c1	12µM*	i	20%	13%	i	?
CN(C)C(=O)CCc1ccc2c3c([nH]c2c1)[C@]1(CCc2ccccc2)[C@@H](C(=O)N2CCCCC2)C[C@H](CC(=O)NCc2ccco2)C(=O)N1CC3	?	i	1%	-8%	i	-13%
CN(C)S(=O)(=O)c1ccc(NC(=O)CSc2nc3ccccc3n2-c2ccccc2)cc1	21µM*	i	-8%	-2%	i	?
Cn1c(=O)c2cc(NC(=S)NCc3ccccc3F)ccc2n1Cc1ccccc1	15µM*	i	-1%	-2%	i	16µM*
O=C1CC(c2ccc(Cl)cc2)Sc2nc(-c3ccc(F)cc3)nn21 (stereo not drawn)	0%	i	/	/	i	-20%
CCCCn1c(N)c(N(CCOC)C(=O)COC(=O)CCOc2ccc(C)cc2)c(=O)[nH]c1=O	-1%	i	-6%[9.24 µM]	-3%	i	-15%
CCCCCC(=O)NC(NC(=S)Nc1ccc(S(N)(=O)=O)cc1)C(Cl)(Cl)Cl (stereo not drawn)	-5%	i	?	?	i	3%
CC(C)Sc1nc(N2CCOCC2)c2c(c1C#N)CC(C)(C)N(C)C2	16µM*	i	0%	-5%	i	18µM*
COc1ccc2ccc3c(c2c1)N=CC1(O3)N(C)c2ccccc2C1(C)C (stereo not drawn)	23µM*	i	7.9µM*	6.3µM*	?	?
COc1ccc(-c2nc3c(c(=O)[nH]c(=O)n3Cc3ccccc3)n2CCO)cc1	-9%	i	?	-17%	i	2%
Fc1ccc(-c2cc3nc(-c4ccccc4)cc(N4CCOCC4)n3n2)cc1	23µM*	i	9%	-1%	i	13µM*
CSc1nc2c(sc3ccccc32)c(=O)n1Cc1ccc(C)cc1	16µM*	i	/	/	?	21µM*
CC(C)C(=O)N(Cc1ccccc1)c1ccccn1	-11%	i	-16%	1%[9.24 µM]	i	-16%
CCOc1ccc2nc(NC(=O)c3cnc(C)cn3)sc2c1	21µM*	i	-17%	-13%	i	15µM*
CC(C)Nc1nc(Nc2ccc(Cl)cc2F)c2sccc2n1	21µM*	i	?	?	i	21µM*
COc1ccc(CCNC(=O)CSc2nnc3ccc(-c4cccnc4)nn23)cc1	12%	i	-2%	14%	i	-7%
Cc1ccc(C)c(N=C2CCCN2Cc2ccccc2)c1C#N	16µM*	i	-3%	-1%	?	?
CCOc1ccccc1N(C)C(=O)Cn1nc(Cc2ccncc2)c2ccccc2c1=O	?	/	/	/	/	-17%
O=C(c1[nH]c(C(F)(F)F)nc1-c1ccccc1)N1CCN(Cc2c(F)cccc2Cl)CC1	-22%	i	22%	17%	i	-8%
Cc1cc(N2CCOCC2)nc2ccc(NC(=O)CCC(=O)N3CCN(c4ccccc4F)CC3)cc12	15µM*	i	?	-12%	?	?
O=C(CCc1ccccc1)NCCc1csc(-c2cccc(F)c2)n1	18µM*	i	/	/	i	?
